# Many of the other results were omitted from the sample, so hits are more common in it than they were.
# LASV entry inh – qHTS for Inhibitors of binding or entry into cells for Lassa Virus | Lassa virus pseudotype entry inhibition, cell reporter | Potency, µM (titrated, usually from 37.9 µM), most hits filed as inhibitors | hit rate 1.2% among 300,000 | AID 540256, 2011; calls by dose curve; tested in HEK293 cells; note: nearly all actives have a fitted effect of over 50% in size
# CHX counter – Cycloheximide Counterscreen for Small Molecule Inhibitors of Shiga Toxin | cell reporter, cycloheximide protein synthesis inhibition counterscreen | max response, % | hit rate 12% among 300,000; in the data active = max response mostly above about 13%, no sharp cut-off; inactive = mostly below about 14%; note: read at 38.3 µM for the half of the compounds with a filed dose
# Marburg entry inh – qHTS for inhibitors of binding or entry into cells for Marburg Virus | Marburg virus pseudotyped entry inhibition, cell reporter | Potency, µM (doses to about 37.8 µM), most hits filed as inhibitors | hit rate 1.8% among 300,000 | AID 540276, 2011; calls by dose curve; tested in HEK293 cells
# Vaccinia mCherry – qHTS for Stage-Specific Inhibitors of Vaccinia Orthopoxvirus: mCherry Reporter Primary qHTS; Vaccinia virus mCherry reporter infection, fluorescence; Potency, µM (doses to about 36.5 µM), usual class: inhibitors; hit rate 0.63% among 310,000; AID 720579, 2013; calls by dose curve; tested in A549 cells; note: nearly all actives have a fitted effect of over 35% in size
# Vaccinia Venus – qHTS for Stage-Specific Inhibitors of Vaccinia Orthopoxvirus: Venus Reporter Primary qHTS; Potency, µM (highest dose often 36.5 µM), most hits filed as inhibitors; hit rate 0.46% among 330,000; Vaccinia virus Venus reporter expression, fluorescence; calls by dose curve; tested in A549 cells; note: nearly all actives have a fitted effect of over 30% in size
# Shiga inhibitor – A qHTS for Small Molecule Inhibitors of Shiga Toxin; Vero cells, Shiga toxin protein synthesis inhibition reporter; inhibition, % at 38.7 µM; hit rate 9.2% among 290,000; AID 2315, 2010; in the data active = inhibition mostly above about 28%, no sharp cut-off; inactive = mostly below about 43%
# Numbers stand for hits; n = inactive; u = inconclusive; x = no result given; ! = not active in a repeat.
SMILES,LASV entry inh,CHX counter,Marburg entry inh,Vaccinia mCherry,Vaccinia Venus,Shiga inhibitor
CC1(C)Cc2c(sc3nc(-c4cc5ccccc5o4)n(N)c(=O)c23)CO1,n,19.1,u,x,x,n
Cc1cc(C(=O)N2CCCC(C)(C(=O)NS(=O)(=O)C3CC3)C2)n(C(C)(C)C)n1 (configuration not stated),x,x,x,n,n,x
O=[N+]([O-])c1ccc(Sc2ccccc2)nc1,n,n,n,n,n,n
Cc1onc(-c2c(F)cccc2Cl)c1C(=O)Nc1nc2c(s1)CCCC2,n,n,n,x,x,n
CC1CCCC(C)N1C(=O)c1cc(-c2ccco2)on1 (configuration not stated),n,n,n,n,n,47
COc1cc(Cl)ccc1OCc1cc(C(=O)NC(C)Cc2cccnc2)no1 (configuration not stated),u,48,n,n,n,53
C=CCSc1nnc(-c2sc(-c3ccccc3)nc2C)n1C,n,42,n,x,x,n
O=Cc1ccc(Cl)c(Cl)c1,x,x,x,n,n,x
COc1ccc2c(c1)O[C@@H]1c3ccc(OC)cc3OCC21 (some centres not stated),x,x,x,n,n,x
Clc1ccc2c(N/N=C/c3cccnc3)ccnc2c1,u,17,u,u,n,n
NC(=O)COc1ccc2cc(-c3ccc(F)cc3)c(=O)oc2c1,n,21,n,n,n,35
CCOc1cc(/C=C2/SC(=S)NC2=O)ccc1OC(=O)c1ccco1,n,12,n,n,n,n
O=C(N/N=C/c1ccco1)c1cc(-c2ccc3ccccc3c2)n[nH]1,u,17.9,12.6µM,n,u,n
CCc1ccccc1NC(=O)CC1NCCNC1=O (configuration not stated),n,x,n,n,n,x
CC(C)(C)Cc1nc(-c2ccccn2)no1,n,34,n,n,n,76
O=C(NCc1ccon1)C1CCC(=O)N(Cc2cccc(C(F)(F)F)c2)C1 (configuration not stated),x,20,x,x,x,n
CCc1ccc(NC(=S)NC2CC3CCCC(C2)N3Cc2ccccc2)cc1 (configuration not stated),u,n,10.3µM,x,x,n
COc1ccccc1OCC(=O)N1CCCC(Nc2cccc(F)c2)C1 (configuration not stated),n,n,n,n,n,n
O=C(CSc1cn(CCNC(=O)c2ccc3ccccc3c2)c2ccccc12)NCc1ccco1,x,15,x,u,u,n
CCOC(=O)C1C(=O)C=C(c2ccc([N+](=O)[O-])cc2)CC1c1ccccc1 (configuration not stated),u,n,u,x,x,n
CN(C)S(=O)(=O)c1cc(NC(=O)CNCc2ccccc2)ccc1Cl,n,41.1,u,n,n,66.9
Nc1ccc(N2CCN(c3ccc(Cl)c(Cl)c3)CC2)cc1,n,n,n,u,n,24
Cc1ccccc1OCC(=O)OCc1cc(=O)n2nc(C3CCCCC3)sc2n1,n,x,x,n,n,x
O=C(/C=C/c1ccccc1[N+](=O)[O-])N1CCc2ccccc2C1,n,21,n,n,n,n
Cc1ccc(C)c(NC(=O)CCn2nc(C)c3c(C)n(-c4ccccc4)nc3c2=O)c1,n,x,x,n,n,x
SMILES,LASV entry inh,CHX counter,Marburg entry inh,Vaccinia mCherry,Vaccinia Venus,Shiga inhibitor
Nc1ccc(C(=O)N/N=C/c2cn(Cc3ccccc3F)c3ccccc23)cc1,u,19,n,u,n,33
CC(C)n1cc(CN2CCCC(CO)(Cc3cccc(Cl)c3)C2)cn1 (configuration not stated),n,n,n,n,n,n
O=C(CSc1cn(CCNC(=O)c2cccs2)c2ccccc12)NCc1ccccc1,x,11,n,n,n,n
COc1cc(N(Cc2ccccc2)Cc2ccccc2)c2ncn(C(C)C)c2c1,x,x,x,n,n,x
COC(=O)[C@@]12C[C@@H](CC(=O)NCc3ccc(C)o3)C(=O)N(CCc3ccc(OC)c(OC)c3)C1=CCC(C)(C)C2,x,x,x,n,u,x
COc1ccc(CC(=O)NCCS(=O)(=O)N2CCN(c3ccc(F)cc3)CC2)cc1OC,n,n,n,n,n,n
CN(C)c1ccc(/C=N/NC(=O)c2ccccc2)cc1,10µM,33.3,n,n,n,53.4
COc1ccc(-c2csc(NC(=O)c3ccccc3F)c2C(=O)O)cc1,x,35.7,x,x,x,59.4
CN(Cc1ccccc1)C(=O)C1CCN(S(=O)(=O)c2cccc3nsnc23)CC1,x,n,x,x,x,n
COc1ccccc1CN1CC(C(=O)NCCc2ccc(C)o2)CCC1=O (configuration not stated),x,n,x,x,x,n
N[C@@H](CCC(=O)N[C@@H](CS)C(=O)NCC(=O)O)C(=O)O,x,x,x,n,n,x
C=CCNC(=O)Nc1ccc2nc(C)sc2c1,u,n,n,n,n,n
Oc1ccc2c(c1)[C@@]13CCCCC1[C@@H](C2)N(CC1CCC1)CC3 (some centres not stated),x,n,x,x,x,n
S=C(NCCc1c[nH]c2ccccc12)NC1CCCCC1,n,n,n,n,n,n
CC(C)(C)c1ccc(NC(=O)CSc2nnc(-c3n[nH]c4ccccc34)o2)cc1,n,n,u,u,u,37
Cc1ccc(C(C(=O)NCc2ccco2)N(C(=O)CNC(=O)c2cccs2)c2ccc(C)cc2C)cc1 (configuration not stated),n,15.8,u,n,n,67.7
O=c1c(OC2OC(CO)C(O)C(O)C2O)c(-c2ccc(O)c(O)c2)oc2cc(O)cc(O)c12 (configuration not stated),n,n,15µM,n,n,n
Cc1[nH]n(-c2ccccc2)c(=O)c1C=NC1CCCCC1,x,14.0,x,n,n,48.9
COc1ccc(/C(C#N)=C/c2ccccn2)cc1,x,60,x,n,n,110
COc1ccc(CCCc2nnc(SCC(=O)Nc3nccs3)n2C)cc1C,20.6µM,n,n,x,x,n
NC(=O)c1nsc(C(=O)N(c2ccccc2)C(C(=O)NCc2ccc(F)cc2)c2ccco2)c1N (configuration not stated),u,n,u,n,n,n
Cc1nc2ccc(C(=O)Nc3ccc(N(C)C)cc3)cc2s1,u,x,n,n,n,x
NC(=NCc1ccco1)NC(=O)c1ccc(Cl)cc1,n,25,n,n,n,76
O=C(CN(C(=O)CCC(=O)Nc1ccccn1)C1CCCC1)NCc1ccccc1,n,n,n,n,n,n
CCCCN(CC)C(=O)c1cc2cc3ccc(OC)cc3nc2o1,n,27,u,x,x,80
SMILES,LASV entry inh,CHX counter,Marburg entry inh,Vaccinia mCherry,Vaccinia Venus,Shiga inhibitor
O=C(Cc1ccccc1F)Nc1ccc2c(c1)CCC2,n,n,u,n,n,73
Cc1nc(C/C(=N\N)c2ccc(O)cc2O)cs1,n,25,n,n,n,n
Cc1nc2cc(C(=O)NCCC3=CCCCC3)ccc2n1-c1ccc(Br)cc1,n,x,x,n,n,x
C=C1C=C(C)n2ncc(C(=O)NCCCCCC)c2N1,x,x,x,n,n,x
C/C(=N/NS(=O)(=O)c1ccc(C)cc1)c1ccc2c(c1)OCO2,n,n,n,n,n,n
Cn1cnc(S(=O)(=O)N2CCCC(C(=O)NCc3ccccc3Cl)C2)c1 (configuration not stated),n,x,x,n,n,x
Cc1ccc(C(=O)Oc2ccc3c(c2)ncn3C)cc1,n,49,n,n,n,99
O=C(Nc1ccnn1C1CCN(C(=O)c2ccccc2C(F)(F)F)CC1)C1CC1,u,26.6,n,n,n,n
O=C(CN1Cc2ccccc2OC(c2ccsc2)C1)NCc1ccc2c(c1)OCO2 (configuration not stated),x,x,x,n,n,x
Cn1cc(-c2cnc3c(NC=O)cc(-c4cccc(C(F)(F)F)c4)cn23)cn1,x,x,x,10µM,u,x
CC(C)Cc1ccc(/C=C/C(=O)NC2CC2)cc1,n,71,n,n,n,112

# Screening data: PubChem, National Center for Advancing Translational Sciences (NCATS)
